Screening data (PubChem BioAssay)
Marburg entry inh – qHTS for inhibitors of binding or entry into cells for Marburg Virus; Marburg virus pseudotyped entry inhibition, cell reporter; Potency, µM (doses to about 37.8 µM), for inactives: at the highest dose activity change, negative = inhibition, actives largely listed as inhibitors; 300,000 tested, 1.8% active; AID 540276, 2011; calls by dose curve; tested in HEK293 cells; further: potency means the concentration at half of the fitted maximal effect
VACV Venus inh – qHTS for Stage-Specific Inhibitors of Vaccinia Orthopoxvirus: Venus Reporter Primary qHTS. Vaccinia virus Venus reporter expression, fluorescence. Potency, µM (top dose mostly 36.5 µM), for the others: at the highest dose activity change, negative = inhibition, most hits filed as inhibitors. 330,000 tested, 0.46% active; calls by dose curve; tested in A549 cells; further: potency means the concentration at half of the fitted maximal effect; nearly all actives have a fitted effect of over 30% in size
Vaccinia mCherry – qHTS for Stage-Specific Inhibitors of Vaccinia Orthopoxvirus: mCherry Reporter Primary qHTS | Vaccinia virus mCherry reporter infection, fluorescence | Potency, µM (series often up to 36.5 µM), for inactives: at the highest dose activity change, negative = inhibition, most hits filed as inhibitors | 310,000 tested, 0.63% active; calls by dose curve; tested in A549 cells; further: potency means the concentration at half of the fitted maximal effect; nearly all actives have a fitted effect of over 35% in size
HCMV inh – qHTS Assay for inhibitors of the human cytomegalovirus (HCMV) | HFF cells, HCMV-luciferase reporter, 72 h; stronger effect = lower value | 410,000 tested, 4.5% active | activity change, negative = inhibition, % at 57.5 µM; in the data active means activity change below about -60%; inconclusive means no clear call, values can overlap the other calls; inactive means above about -39%
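Compounds were evaluated in HFFs infected with an HCMV luciferase reporter virus (MOI 1 PFU/cell). Luciferase in lysates collected 72 h post infection served as the replication measure.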
Lassa entry inh – qHTS for Inhibitors of binding or entry into cells for Lassa Virus; Lassa virus pseudotype entry inhibition, cell reporter; Potency, µM (top dose mostly 37.9 µM), for the others: top-dose activity change, negative = inhibition, actives largely listed as inhibitors; 300,000 tested, 1.2% active; AID 540256, 2011; calls by dose curve; tested in HEK293 cells; further: potency means the concentration at half of the fitted maximal effect; nearly all actives have a fitted effect of over 50% in size
FMDV inh – High Throughput Screening for Foot and Mouth Disease Virus Antivirals | Potency, µM (top dose mostly 57.9 µM), for the others: top-dose activity change, negative = inhibition, most hits filed as inhibitors | FMDV antiviral cell-based qHTS | 410,000 tested, 1.2% active | AID 1159524, 2015; calls by dose curve; tested in HEK293T cells; further: read-out not given here; potency means the concentration at half of the fitted maximal effect; nearly all actives have a fitted effect of over 45% in size
* hit, by the source's call; i = inactive; ? = inconclusive; · = no result shown; [ ] = another dose, or the depositor's remark. Only some compounds are listed: those with a hit (about 6.5% of all), similar ones and a draw of the others. On the % scale 0 is the no-effect control and ±100 the full control effect.

SMILES	Marburg entry inh	VACV Venus inh	Vaccinia mCherry	HCMV inh	Lassa entry inh	FMDV inh
CCOc1ccc(OCC(=O)N(CCC2=CCCCC2)c2c(N)n(Cc3ccccc3)c(=O)[nH]c2=O)cc1	·	·	·	-84*	·	·
O=C(Nc1cc(Sc2ccccn2)cc([N+](=O)[O-])c1)c1cccc(Cl)c1	?	?	i	?	-9%	25µM*
c1csc(CNc2ncnc3ccc(-c4ccoc4)cc23)c1	·	·	·	-92*	·	-29%
Cc1noc(C)c1NC(=O)N(C)C[C@H]1OCCCC[C@@H](C)Oc2ccc(NS(=O)(=O)c3ccccc3)cc2C(=O)N([C@H](C)CO)C[C@@H]1C	·	-13%	i	18	·	0%
COc1ccc(C(=O)Nc2ccc3oc(-c4cccc(Cl)c4)cc(=O)c3c2O)cc1	·	-12%	i	-67*	·	-14%
O=S(=O)(Nc1nc2ccccc2nc1Cl)c1ccc2ccccc2c1	-9%	-10%	i	43	2%	-18%
Cc1ccc(-c2nc(CN3CCN(C(=O)C4CCCO4)CC3)cs2)cc1 (stereo unspecified)	18µM*	-20%	i	-71*	?	?
O=C(CCn1cnc2onc(-c3ccc(F)cc3)c2c1=O)Nc1cccc(C(F)(F)F)c1	·	-13%	-16%	-86*	-29%[46.1 µM]	-19%
c1ccc(-c2nnc(SCc3nc4ccccc4[nH]3)n2Cc2ccco2)nc1	-20%	·	·	-64*	-2%	?
NC(=O)CC(NC(=O)Cc1ccc(Br)cc1)c1ccc(N2CCC(Br)CC2)c([N+](=O)[O-])c1 (stereo unspecified)	·	?	i	-4	·	-23%
Cc1ccc2nc(C3CCCCC3)c(Cc3ccccc3)n2c1	·	-14%	-14%	-15	·	?
CCCOc1ccc(CNC(=O)Cn2ncn3c(cc4sc(CC)cc43)c2=O)cc1	-5%[46.1 µM]	-7%	-12%	17	·	-11%
CN1C2CCC1CC(OC(=O)c1cc(Cl)cc(Cl)c1)C2 (stereo unspecified)	7.1µM*	-14%	·	17	?	?
O=C(/C=C/c1cccs1)Nc1cccc(NC(=O)/C=C/c2cccs2)n1	?	-26%	-6%	-25	?	-21%
Cc1ccc(-c2cc(C(F)F)nc(S(C)(=O)=O)n2)cc1	?	-4%	-1%	-7	?	32µM*
O=C(Nc1cc(Cl)ccc1O)c1snnc1-c1ccccc1	?	·	·	-100*	?	20µM*
O=C(O)CCCN1C(=O)/C(=C\C(Cl)=C\c2ccccc2)SC1=S	·	·	·	-99*	·	?
CCCCCCCCCC[n+]1ccc(/C=C/c2ccc(N(C)C)cc2)c2ccccc21	·	·	i	·	·	·
C/C(=N\NC(=O)Cn1c(C)nc2ccccc21)c1cccs1	-21%	-22%	i	-64*	-8%	?
CSc1c(CC(=O)Nc2ccccc2)n(C)c2ccccc12	·	·	·	-37	·	-3%
O=C(Nc1cccn(Cc2c(Cl)cccc2Cl)c1=O)c1ccccc1Cl	?	·	·	-31	-6%	?
COC(=O)c1cn([C@@H]2C[C@@H](C(=O)N3CCCCCC3)N(Cc3cc4ccccc4s3)C2)nn1	·	-8%	-7%	·	·	2%
COc1ccc(Nc2ncnc3c2cnn3Cc2ccc(C)cc2)cc1	?	-22%	?	-39	?	28µM*
COc1ccc(C2NC(=O)C(C#N)=C(S)N2c2ccc(C)cc2)cc1OC (stereo unspecified)	·	·	·	-65*	·	14%
Cc1ccc(Cl)cc1N1CCN(C(=O)COc2ccc(S(=O)(=O)NC(C)C)cc2)CC1	·	?	?	-89*	·	?
COC(=O)C1=C(O)C(C(=O)OC)C(c2ccc(C)cc2)C(C#N)(C#N)C1c1ccc(C)cc1 (stereo unspecified)	?	·	·	-96*	?	-18%
Cn1c(=O)c2c(ncn2CC(=O)Nc2nc(-c3ccccc3Cl)cs2)n(C)c1=O	?	·	·	-60*	?	13µM*
Cc1ccc(CSCC(=O)Nc2ccccc2C(=O)O)cc1	·	·	·	-79*	·	48%
